# Experiments:
# [1] = tested on: CAMK1D
# [2] = tested on: CAMK1
# [3] = tested on: CAMK2G
# [4] = tested on: CAMKK1
# [5] = tested on: T1, CDC2L1
# T1 construct: gene CDK11B
# [6] = tested on: CDC2L2
# 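Note: kd values determined as follow-up on hits from a single-replicate KINOMEscan panel screen.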
smiles,measurement,setting,value
O=C1NC(=O)C(c2ccc(Cl)cc2)=C1Nc1ccc(O)cc1 [SB-340867],Kd,[1],> 10 µM
same,Kd,[2],> 10 µM
COc1cccc(CNC(=O)NC2CCN(c3ccnc(Nc4ccc(F)cc4)n3)C2)c1 (stereo not shown) [GSK1379723],Kd,[3],> 10 µM
CN1c2ccc(-c3ccc(C(N)=O)cc3)cc2-c2[nH]ncc2S1(=O)=O,Kd,[4],> 10 µM
Cc1nccc(-c2c(-c3ccc(F)cc3)ncn2CCCN2CCOCC2)n1.Cl [SB-282975],Kd,[5],> 10 µM
Cc1c(Cn2c3ccccc3n3c(=O)cc(N4CCOCC4)nc23)cccc1C(F)(F)F [GSK2306394],Kd,[5],> 10 µM
CC(=O)c1c(C)c2cnc(Nc3ccn(C)n3)nc2n(C2CCCC2)c1=O,Kd,[6],> 10 µM
